# From the supplement of paper PMC8728848
# Many of the other results were omitted from the sample, so the strongest signals are more common in it than they were.
# B1: SalT (Orysata sativa) (protein)
# chain: MTLVKIGLWGGNGGSAQDISVPPKKLLGVTIYSSDAIRSIAFNYIGVDGQEYAIGPWGGGEGTSTEIKLGSSEHIKEISGTHGPVYDLADIVTYLKIVTSANNTYEAGVPNGKEFSIPLQDSGHVVGFFGRSGTLIDAIGIYVHPILEQKLISEEDLNSAVDHHHHHH
# Key:
# Experiment in all cases: glycan array binding signal (z-score within array); higher = stronger binding
# Conditions in all cases: glycan notation: IUPAC condensed, linker removed
# Fuc(a1-2)Gal(b1-3)GalNAc = target: Fuc(a1-2)Gal(b1-3)GalNAc
# How it was run: (§1)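 The binding signal is a Z-score computed within each array. Data were drawn from 3228 arrays in the Consortium for Functional Glycomics database, restricted to those with a known protein sequence. Scores were averaged over arrays of the same protein sequence at different concentrations or buffers, and over linkers, and negative values can be taken as non-binding.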
# [1] = target: Fuc(a1-2)Gal(b1-3)GalNAc(a1-3)[Fuc(a1-2)]Gal(b1-4)Glc
# How it was run: as §1
# [2] = target: Fuc(a1-2)Gal(b1-3)GalNAc(a1-3)[Fuc(a1-2)]Gal(b1-4)GlcNAc
# How it was run: as §1
# [3] = target: Fuc(a1-2)Gal(b1-3)[Fuc(a1-4)]GlcNAc(b1-3)[Fuc(a1-3)[Gal(b1-4)]GlcNAc(b1-6)]Gal(b1-4)Glc
# How it was run: as §1
# [4] = target: Fuc(a1-2)Gal(b1-4)GlcNAc(b1-3)GalNAc
# How it was run: as §1
# [5] = target: Fuc(a1-2)Gal(b1-4)GlcNAc6S
# How it was run: as §1
# [6] = target: Fuc(a1-2)Gal(b1-4)[Fuc(a1-3)]GlcNAc(b1-3)Gal(b1-4)[Fuc(a1-3)]GlcNAc
# How it was run: as §1
# [7] = target: Fuc(a1-2)[Gal(a1-3)]Gal(b1-4)Glc
# How it was run: as §1
# [8] = target: Fuc(a1-2)[Gal(a1-4)]Gal(b1-4)GlcNAc
# How it was run: as §1
# [9] = target: Fuc(a1-2)[GalNAc(b1-3)]Gal
# How it was run: as §1
# [10] = target: Fuc(a1-3)[Gal(b1-4)]GlcNAc(b1-3)GalNAc
# How it was run: as §1
# [11] = target: Fuc(a1-3)[Gal(b1-4)]GlcNAc(b1-6)[Gal(b1-3)GlcNAc(b1-3)]Gal(b1-4)Glc
# How it was run: as §1
# [12] = target: Fuc(a1-3)[GalNAc(b1-4)]GlcNAc
# How it was run: as §1
# [13] = target: Gal(a1-4)Gal(b1-3)GlcNAc(b1-2)Man(a1-3)[Gal(a1-4)Gal(b1-3)GlcNAc(b1-2)Man(a1-6)]Man(b1-4)GlcNAc(b1-4)GlcNAc
# How it was run: as §1
# [14] = target: Gal(b1-3)Gal(b1-4)GlcNAc(b1-2)Man(a1-3)[Gal(b1-3)Gal(b1-4)GlcNAc(b1-2)Man(a1-6)]Man(b1-4)GlcNAc(b1-4)GlcNAc
# How it was run: as §1
# [15] = target: Gal(b1-3)GlcNAc(b1-2)Man(a1-3)[Gal(b1-3)GlcNAc(b1-2)Man(a1-6)]Man(b1-4)GlcNAc(b1-4)GlcNAc
# How it was run: as §1
# [16] = target: Gal(b1-4)GlcNAc(b1-2)Man(a1-3)[Gal(b1-4)GlcNAc(b1-2)][GlcNAc(b1-4)]Man(b1-4)GlcNAc(b1-4)GlcNAc
# How it was run: as §1
# [17] = target: Gal(b1-4)GlcNAc(b1-2)Man(a1-3)[GlcNAc(b1-2)Man(a1-6)]Man(b1-4)GlcNAc(b1-4)GlcNAc
# How it was run: as §1
# [18] = target: Gal(b1-4)GlcNAc(b1-2)Man(a1-6)[Man(a1-3)]Man(b1-4)GlcNAc(b1-4)GlcNAc
# How it was run: as §1
# [19] = target: Gal(b1-4)GlcNAc(b1-2)[Gal(b1-4)GlcNAc(b1-6)]Man(a1-6)[Gal(b1-4)GlcNAc(b1-2)Man(a1-3)]Man(b1-4)GlcNAc(b1-4)[Fuc(a1-6)]GlcNAc
# How it was run: as §1
# [20] = target: Gal(b1-4)GlcNAc(b1-6)GalNAc
# How it was run: as §1
# [21] = target: Gal3S(b1-4)[Fuc(a1-3)]Glc6S
# How it was run: as §1
# GalNAc3S(b1-4)GlcNAc = target: GalNAc3S(b1-4)GlcNAc
# How it was run: as §1
# Glc(b1-4)Glc = target: Glc(b1-4)Glc
# How it was run: as §1
# [22] = target: GlcNAc(b1-2)Man(a1-3)[GlcNAc(b1-2)Man(a1-6)]Man(b1-4)GlcNAc(b1-4)GlcNAc
# How it was run: as §1
# [23] = target: GlcNAc(b1-3)[GlcNAc(b1-6)]GalNAc
# How it was run: as §1
# Kdn(a2-3)Gal(b1-4)Glc = target: Kdn(a2-3)Gal(b1-4)Glc
# How it was run: as §1
# [24] = target: Man(a1-2)Man(a1-3)[Man(a1-2)Man(a1-6)]Man(a1-6)[Man(a1-2)Man(a1-2)Man(a1-3)]Man
# How it was run: as §1
# [25] = target: Man(a1-2)Man(a1-6)[Man(a1-3)]Man(a1-6)[Man(a1-2)Man(a1-2)Man(a1-3)]Man
# How it was run: as §1
# [26] = target: Man(a1-3)[Man(a1-6)]Man(a1-6)[Man(a1-2)Man(a1-3)]Man(b1-4)GlcNAc(b1-4)GlcNAc
# How it was run: as §1
binder,measurement,setting,value
B1,glycan array binding signal (z-score),Fuc(a1-2)Gal(b1-3)GalNAc,-0.283
same,glycan array binding signal (z-score),[1],-0.306
same,glycan array binding signal (z-score),[2],-0.31
same,glycan array binding signal (z-score),[3],-0.307
same,glycan array binding signal (z-score),[4],-0.307
same,glycan array binding signal (z-score),[5],-0.308
same,glycan array binding signal (z-score),[6],-0.308
same,glycan array binding signal (z-score),[7],-0.308
same,glycan array binding signal (z-score),[8],-0.309
same,glycan array binding signal (z-score),[9],-0.31
same,glycan array binding signal (z-score),[10],-0.301
same,glycan array binding signal (z-score),[11],-0.31
same,glycan array binding signal (z-score),[12],-0.306
same,glycan array binding signal (z-score),[13],3.59
same,glycan array binding signal (z-score),[14],3.71
same,glycan array binding signal (z-score),[15],3.69
same,glycan array binding signal (z-score),[16],0.03
same,glycan array binding signal (z-score),[17],2.65
same,glycan array binding signal (z-score),[18],4.64
same,glycan array binding signal (z-score),[19],0.799
same,glycan array binding signal (z-score),[20],-0.307
same,glycan array binding signal (z-score),[21],-0.3
same,glycan array binding signal (z-score),GalNAc3S(b1-4)GlcNAc,-0.306
same,glycan array binding signal (z-score),Glc(b1-4)Glc,-0.309
same,glycan array binding signal (z-score),[22],4.06
same,glycan array binding signal (z-score),[23],-0.309
same,glycan array binding signal (z-score),Kdn(a2-3)Gal(b1-4)Glc,-0.306
same,glycan array binding signal (z-score),[24],-0.304
same,glycan array binding signal (z-score),[25],-0.282
same,glycan array binding signal (z-score),[26],5.46
